This note sets out measurements from PubChem BioAssay (NCI).

Compounds without any hit were thinned out: in the full panel of roughly 79,000, 15% have a hit. Calls of active or inactive are those of the source. Rule as the data show it: active = growth inhibition above about 70%; inactive = the rest.

A short description of one assay: NCI Yeast Anticancer Drug Screen. Data for the sgs1 mgt1 strain (AID 161).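 Also: 0% = growth of cultures given vehicle only.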 As to conditions: S. cerevisiae sgs1 mgt1 strain, at 50.0 µM, stronger effect = higher value. In outline: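 Read-out: growth inhibition vs vehicle controls. Cells: mutant yeast strain deficient in DNA damage repair.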
With `Cc1cccc(NC(=O)CCc2ccc(Cl)cc2)n1`, the growth inhibition is 0.2% (inactive).

`O=C(NNc1nc(-c2ccccc2)cs1)C(F)(F)F`: the growth inhibition was 87.5% (active).

For `COc1ccc(C(=O)C(c2ccc(OC)cc2)C2(O)C(=O)Nc3c(Cl)cc(Cl)cc32)cc1` (stereo not drawn), the growth inhibition is 90% (active).

As to `CC(=O)NNc1nc(C)c(C(=O)NNC(=O)C(=O)Nc2ccc(Cl)c([N+](=O)[O-])c2)s1`, the growth inhibition is 69.2% (inactive).

With `COc1ccc(Cc2cncc3c(O)c(OC)ccc23)cc1O`, the growth inhibition is 39.2% (inactive).

On to `Nc1ccccc1N=Nc1c(S(=O)(=O)O)cc2cc(S(=O)(=O)O)cc(O)c2c1O`, for which the growth inhibition is -27.6% (inactive).

Take `CCN(CC)c1c(C(=O)/C=C/c2ccc(OC)cc2)c(-c2ccccc2)nn(C)c1=O`: the growth inhibition was 69% (inactive).

As to `O=C(O)/C=C/c1ccc(Cl)c(Cl)c1`, the growth inhibition is 55.1% (inactive).

`CCC12C=CCN3CC[C@@]4(c5cc([C@@]6(C(=O)OC)C[C@@H]7CN(CCc8c6[nH]c6ccccc86)C[C@](O)(CC)C7)c(OC)cc5N(C)[C@H]4[C@@](O)(C(=O)OC)[C@@H]1OC(=O)CCCCCCCCCCCN1C(=O)C=CC1=O)[C@H]32` (stereo partly drawn): the growth inhibition is 92.7% (active).

As to `Cc1cc(C)c(Cc2cc(C(C)(C)C)cc(C)c2O)cc1Cc1cc(C(C)(C)C)cc(C)c1O`, the growth inhibition is 63.6% (inactive).

As to `COC(=O)C(=O)/C=C(/O)c1ccc(OC)cc1`, the growth inhibition is 43% (inactive).

Take `Oc1ccc2c(c1)OCC1c3ccccc3OC21` (stereo not drawn): the growth inhibition was 66.3% (inactive).

As to `Cc1cc(N2C(=O)CCSC2=S)c([N+](=O)[O-])cc1C`, the growth inhibition is 99.5% (active).

For `CCCCCCC(C)S(=O)(=O)c1ccc(C)cc1` (stereo not drawn), the growth inhibition is 59.7% (inactive).

For the compound `S=c1sc2c(s1)SCCOCCOCCOCCS2`, the growth inhibition is 30.6% (inactive).

Take `N#Cc1cn(-c2c3ccccc3nc3ccccc23)c(=O)[nH]c1=O`: the growth inhibition is 49.6% (inactive).

On to `O=C1C=C(c2ccccc2)O/C1=C\C(=O)c1ccc(Cl)cc1`, for which the growth inhibition is 86.4% (active).

Regarding `O=c1[nH]c2cc(Cl)ccc2nc1/C=C(\O)c1ccc(N2CCN(c3ccc(/C(O)=C/c4nc5ccc(Cl)cc5[nH]c4=O)cc3)CC2)cc1`, the growth inhibition is 94.2% (active).

As to `O=C1Oc2ccccc2C(=O)/C1=C/N1C(=O)/C(=C/c2ccccc2)NC1=S`, the growth inhibition was 71.7% (active).

Turning to `CN(C)/C=C(\C(=O)c1ccccc1)n1nc(-c2ccccc2)cc1-c1ccccc1`, the growth inhibition was 83.3% (active).

With `O=C1C(=O)c2ccccc2C(O)=C1Sc1ccccc1`, the growth inhibition is 95% (active).

In the case of `O=C(c1c(F)c(F)c(F)c(F)c1F)n1c(=S)n(C(=O)c2c(F)c(F)c(F)c(F)c2F)c2ccccc21`, the growth inhibition was 62.3% (inactive).

With `CCCCNCCC1(c2ccccc2)C(=O)Oc2ccccc21` (stereo not drawn), the growth inhibition is 59.9% (inactive).

Take `COc1cc(/C=C/c2cc[n+](C)cc2)ccc1O`: the growth inhibition is 12.4% (inactive).

For `c1ccc(-c2ccc(-c3ccc(C4=NCCN4)cc3)o2)cc1`, the growth inhibition was 96.8% (active).

For the compound `CCCCCCCCCCCCCCNC(=O)C[N+](C)(C)Cc1ccccc1`, the growth inhibition is 99.3% (active).

Turning to `NC(CSSCC(N)C(=O)Nc1ccc2ccccc2c1)C(=O)Nc1ccc2ccccc2c1` (stereo not drawn), the growth inhibition was 91.7% (active).

For `O=C(OCc1ccccc1)C(O)c1ccccc1` (stereo not drawn), the growth inhibition was -14.7% (inactive).

`CC(=O)CC1(O)C(=O)Nc2ccc(Br)cc21` (stereo not drawn): the growth inhibition was 10.8% (inactive).

Consider `S=C(S)NCCN1CCNCC1`, for which the growth inhibition was -27.9% (inactive).

As for `CCCCCCCC(=O)N1CCCCC1CC` (stereo not drawn), the growth inhibition was 73% (active).

Turning to `O=C1CCCC1C(=O)OC1CCCC1` (stereo not drawn), the growth inhibition is -18.6% (inactive).

Take `CCN1CCC(O)(/C=C/c2cccc(C)c2)C(C(=O)/C=C/c2cccc(C)c2)C1` (stereo not drawn): the growth inhibition is 90.8% (active).

For `O=C(SCCCc1ccccc1)c1cc([N+](=O)[O-])cc([N+](=O)[O-])c1`, the growth inhibition is 85.8% (active).

Turning to `O=C1C(=O)C2CC3(CC1N2Cc1ccccc1)OCCO3`, the growth inhibition is 96.9% (active).

Take `CNc1cc(SC)nc(N)n1`: the growth inhibition is 92.8% (active).

On to `Clc1ccc(Cl)c(SCCCN2CCNCC2)c1`, for which the growth inhibition was 54.2% (inactive).

Consider `CC(C)C(Cl)CC/C(CBr)=C(\Cl)CCl` (stereo not drawn), for which the growth inhibition was 92.4% (active).

Turning to `O=C(O)CNc1ccc2c(c1)Cc1cc(Br)ccc1-2`, the growth inhibition was 97.9% (active).

Another assay can be described thus: NCI Yeast Anticancer Drug Screen. Data for the cln2 rad14 strain (AID 165).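 Also: 0% = growth equal to vehicle treated cultures.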 Conditions: S. cerevisiae cln2 rad14 strain, at 5.0 µM (retest, dose inferred, filed as 0.5), stronger effect = higher value. In outline:
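Growth of compound-exposed yeast (cln2 rad14 genotype) measured and expressed as inhibition relative to vehicle.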
Take `Cc1cccc(NC(=O)CCc2ccc(Cl)cc2)n1`: the growth inhibition is -6% (inactive).

Regarding `O=C(NNc1nc(-c2ccccc2)cs1)C(F)(F)F`, the growth inhibition was 50% (inactive).

In the case of `COc1ccc(C(=O)C(c2ccc(OC)cc2)C2(O)C(=O)Nc3c(Cl)cc(Cl)cc32)cc1` (stereo not drawn), the growth inhibition is 25% (inactive).

With `CC(=O)NNc1nc(C)c(C(=O)NNC(=O)C(=O)Nc2ccc(Cl)c([N+](=O)[O-])c2)s1`, the growth inhibition is 18% (inactive).

`COc1ccc(Cc2cncc3c(O)c(OC)ccc23)cc1O`: the growth inhibition is 2% (inactive).

As for `Nc1ccccc1N=Nc1c(S(=O)(=O)O)cc2cc(S(=O)(=O)O)cc(O)c2c1O`, the growth inhibition is 34% (inactive).

Consider `CCN(CC)c1c(C(=O)/C=C/c2ccc(OC)cc2)c(-c2ccccc2)nn(C)c1=O`, for which the growth inhibition is 9% (inactive).

For the compound `O=C(O)/C=C/c1ccc(Cl)c(Cl)c1`, the growth inhibition was 19% (inactive).

Regarding `CCC12C=CCN3CC[C@@]4(c5cc([C@@]6(C(=O)OC)C[C@@H]7CN(CCc8c6[nH]c6ccccc86)C[C@](O)(CC)C7)c(OC)cc5N(C)[C@H]4[C@@](O)(C(=O)OC)[C@@H]1OC(=O)CCCCCCCCCCCN1C(=O)C=CC1=O)[C@H]32` (stereo partly drawn), the growth inhibition was 16% (inactive).

As to `Cc1cc(C)c(Cc2cc(C(C)(C)C)cc(C)c2O)cc1Cc1cc(C(C)(C)C)cc(C)c1O`, the growth inhibition is -16% (inactive).

In the case of `COC(=O)C(=O)/C=C(/O)c1ccc(OC)cc1`, the growth inhibition was -12% (inactive).

In the case of `Oc1ccc2c(c1)OCC1c3ccccc3OC21` (stereo not drawn), the growth inhibition is 23% (inactive).

As for `Cc1cc(N2C(=O)CCSC2=S)c([N+](=O)[O-])cc1C`, the growth inhibition is -5% (inactive).

`CCCCCCC(C)S(=O)(=O)c1ccc(C)cc1` (stereo not drawn): the growth inhibition was 5% (inactive).

As for `S=c1sc2c(s1)SCCOCCOCCOCCS2`, the growth inhibition is 12% (inactive).

Regarding `N#Cc1cn(-c2c3ccccc3nc3ccccc23)c(=O)[nH]c1=O`, the growth inhibition was 21% (inactive).

As to `O=C1C=C(c2ccccc2)O/C1=C\C(=O)c1ccc(Cl)cc1`, the growth inhibition was 14% (inactive).

Consider `O=c1[nH]c2cc(Cl)ccc2nc1/C=C(\O)c1ccc(N2CCN(c3ccc(/C(O)=C/c4nc5ccc(Cl)cc5[nH]c4=O)cc3)CC2)cc1`, for which the growth inhibition was 17% (inactive).

With `O=C1Oc2ccccc2C(=O)/C1=C/N1C(=O)/C(=C/c2ccccc2)NC1=S`, the growth inhibition is 4% (inactive).

Regarding `CN(C)/C=C(\C(=O)c1ccccc1)n1nc(-c2ccccc2)cc1-c1ccccc1`, the growth inhibition was 22% (inactive).

Consider `O=C1C(=O)c2ccccc2C(O)=C1Sc1ccccc1`, for which the growth inhibition is 41% (inactive).

Turning to `O=C(c1c(F)c(F)c(F)c(F)c1F)n1c(=S)n(C(=O)c2c(F)c(F)c(F)c(F)c2F)c2ccccc21`, the growth inhibition is -2% (inactive).

For the compound `CCCCNCCC1(c2ccccc2)C(=O)Oc2ccccc21` (stereo not drawn), the growth inhibition is 0% (inactive).

On to `COc1cc(/C=C/c2cc[n+](C)cc2)ccc1O`, for which the growth inhibition is -2% (inactive).

For `c1ccc(-c2ccc(-c3ccc(C4=NCCN4)cc3)o2)cc1`, the growth inhibition was -21% (inactive).

Regarding `CCCCCCCCCCCCCCNC(=O)C[N+](C)(C)Cc1ccccc1`, the growth inhibition was 99% (active).

Regarding `NC(CSSCC(N)C(=O)Nc1ccc2ccccc2c1)C(=O)Nc1ccc2ccccc2c1` (stereo not drawn), the growth inhibition was 21% (inactive).

Regarding `O=C(OCc1ccccc1)C(O)c1ccccc1` (stereo not drawn), the growth inhibition is -4% (inactive).

Turning to `CC(=O)CC1(O)C(=O)Nc2ccc(Br)cc21` (stereo not drawn), the growth inhibition is -3% (inactive).

`S=C(S)NCCN1CCNCC1`: the growth inhibition is -3% (inactive).

Consider `CCCCCCCC(=O)N1CCCCC1CC` (stereo not drawn), for which the growth inhibition was -53% (inactive).

As for `O=C1CCCC1C(=O)OC1CCCC1` (stereo not drawn), the growth inhibition is 14% (inactive).

With `CCN1CCC(O)(/C=C/c2cccc(C)c2)C(C(=O)/C=C/c2cccc(C)c2)C1` (stereo not drawn), the growth inhibition was 91% (active).

As to `O=C(SCCCc1ccccc1)c1cc([N+](=O)[O-])cc([N+](=O)[O-])c1`, the growth inhibition was 94% (active).

As for `O=C1C(=O)C2CC3(CC1N2Cc1ccccc1)OCCO3`, the growth inhibition is 5% (inactive).

As to `CNc1cc(SC)nc(N)n1`, the growth inhibition was -1% (inactive).

Regarding `Clc1ccc(Cl)c(SCCCN2CCNCC2)c1`, the growth inhibition was 6% (inactive).

Turning to `CC(C)C(Cl)CC/C(CBr)=C(\Cl)CCl` (stereo not drawn), the growth inhibition was 24% (inactive).

Take `O=C(O)CNc1ccc2c(c1)Cc1cc(Br)ccc1-2`: the growth inhibition was -3% (inactive).
